Measured values taken from PubChem BioAssay (NCI).
This is part of a sample that, as a whole, favours compounds with a hit. Of some 79,000 tested, about 15% had one in any assay. Values without a mark were called inactive. The source made the active and inactive calls. Rule as the data show it: active = growth inhibition above about 70%; inactive = the rest.

Assay: NCI Yeast Anticancer Drug Screen. Data for the rad50EPP+ strain (AID 151);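 also: 0% = growth of vehicle-treated control cultures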
Settings: S. cerevisiae rad50 mutant strain, stronger effect = higher value
Procedure: Growth inhibition of yeast strains with defined genetic alterations is measured as a screen for potential anti-cancer activity. Selected strains with alterations in DNA damage repair or cell cycle control were exposed to compounds and growth inhibition was measured relative to vehicle treated controls. The strain used in this assay is rad50EPP+

CCCCCCNCCCNc1c2cc(OC)ccc2nc2cccc([N+](=O)[O-])c12
growth inhibition (at 1.2 µM): 2% | growth inhibition (at 3.7 µM): 5% | growth inhibition (at 11.0 µM): 20% | growth inhibition (at 33.0 µM): 60% | growth inhibition (at 100.0 µM): 92% (active)

CC(C)OC(=O)NNc1cc(Cl)ccc1Cl
growth inhibition (at 1.2 µM): 20% | growth inhibition (at 3.7 µM): 27% | growth inhibition (at 11.0 µM): 60% | growth inhibition (at 33.0 µM): 72% (active) | growth inhibition (at 100.0 µM): 88% (active)

Cc1cc(C)c2[s+]snc2c1
growth inhibition (at 1.2 µM): 1% | growth inhibition (at 3.7 µM): 5% | growth inhibition (at 11.0 µM): 5% | growth inhibition (at 33.0 µM): 20% | growth inhibition (at 100.0 µM): 80% (active)

OC(Cc1cccc2ccccc12)CN1CCC(c2ccccc2)CC1 (stereo not given)
growth inhibition (at 1.2 µM): 24% | growth inhibition (at 3.7 µM): 5% | growth inhibition (at 11.0 µM): 23% | growth inhibition (at 33.0 µM): 38% | growth inhibition (at 100.0 µM): 60%

c1ccc2nc3c(nc2c1)sc1ccccc13
growth inhibition (at 1.2 µM): 41% | growth inhibition (at 3.7 µM): 92% (active) | growth inhibition (at 11.0 µM): 95% (active) | growth inhibition (at 33.0 µM): 94% (active) | growth inhibition (at 100.0 µM): 84% (active)

O=C1c2ccccc2N2OC3(N4CCCC4)CCCCC3C12c1ccccc1 (stereo not given)
growth inhibition (at 1.2 µM): -33% | growth inhibition (at 3.7 µM): -38% | growth inhibition (at 11.0 µM): -28% | growth inhibition (at 33.0 µM): 35% | growth inhibition (at 100.0 µM): 99% (active)

O=C(NO)c1coc2ccccc2c1=O
growth inhibition (at 1.2 µM): -2% | growth inhibition (at 3.7 µM): -6% | growth inhibition (at 11.0 µM): -3% | growth inhibition (at 33.0 µM): -5% | growth inhibition (at 100.0 µM): -1%

O=C1C=C(Br)C(=O)c2ccccc21
growth inhibition (at 1.2 µM): 19% | growth inhibition (at 3.7 µM): 39% | growth inhibition (at 11.0 µM): 95% (active) | growth inhibition (at 33.0 µM): 99% (active) | growth inhibition (at 100.0 µM): 98% (active)
